# Key:
# [1] = target: Ribosomal protein S6 kinase alpha-6 (Homo sapiens) (UniProt Q9UK32); conditions: at 1 µM;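 further: each value is a mean inhibition of RSK4 from a GSK PKIS panel screen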
# [2] = target: T1, Serine/threonine-protein kinase Sgk1 (Homo sapiens) (UniProt O00141); conditions: at 0.1 µM
# T1 sequence (whole entry): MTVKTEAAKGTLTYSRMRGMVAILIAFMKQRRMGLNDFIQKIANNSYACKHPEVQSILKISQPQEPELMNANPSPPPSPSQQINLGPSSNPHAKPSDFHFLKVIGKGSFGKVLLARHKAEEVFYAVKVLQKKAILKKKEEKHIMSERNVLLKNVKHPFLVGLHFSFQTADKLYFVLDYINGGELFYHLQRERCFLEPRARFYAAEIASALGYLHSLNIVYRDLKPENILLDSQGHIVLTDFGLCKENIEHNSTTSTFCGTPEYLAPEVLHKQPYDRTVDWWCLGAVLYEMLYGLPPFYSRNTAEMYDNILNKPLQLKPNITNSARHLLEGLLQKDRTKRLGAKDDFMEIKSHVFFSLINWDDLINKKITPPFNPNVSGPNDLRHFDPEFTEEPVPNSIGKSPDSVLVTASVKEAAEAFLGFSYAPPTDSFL
# [3] = target: T1, Serine/threonine-protein kinase Sgk1 (Homo sapiens); conditions: at 1 µM
# [4] = target: T2, Serine/threonine-protein kinase Sgk2 (Homo sapiens) (UniProt Q9HBY8); conditions: at 0.1 µM
# T2 sequence (whole entry): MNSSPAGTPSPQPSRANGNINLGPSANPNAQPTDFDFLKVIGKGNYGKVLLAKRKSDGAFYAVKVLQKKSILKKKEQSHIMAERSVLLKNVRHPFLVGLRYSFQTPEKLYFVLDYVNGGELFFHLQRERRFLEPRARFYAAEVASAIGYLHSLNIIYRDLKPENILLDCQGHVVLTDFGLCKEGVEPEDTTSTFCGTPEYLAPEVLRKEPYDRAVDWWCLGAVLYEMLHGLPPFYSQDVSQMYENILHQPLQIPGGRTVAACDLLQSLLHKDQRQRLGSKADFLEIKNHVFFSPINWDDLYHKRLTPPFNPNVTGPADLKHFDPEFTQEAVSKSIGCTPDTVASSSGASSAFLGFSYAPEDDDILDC
# [5] = target: T2, Serine/threonine-protein kinase Sgk2 (Homo sapiens); conditions: at 1 µM
# [6] = target: T3, Serine/threonine-protein kinase Sgk3 (Homo sapiens) (UniProt Q96BR1); conditions: at 0.1 µM
# T3 sequence (whole entry): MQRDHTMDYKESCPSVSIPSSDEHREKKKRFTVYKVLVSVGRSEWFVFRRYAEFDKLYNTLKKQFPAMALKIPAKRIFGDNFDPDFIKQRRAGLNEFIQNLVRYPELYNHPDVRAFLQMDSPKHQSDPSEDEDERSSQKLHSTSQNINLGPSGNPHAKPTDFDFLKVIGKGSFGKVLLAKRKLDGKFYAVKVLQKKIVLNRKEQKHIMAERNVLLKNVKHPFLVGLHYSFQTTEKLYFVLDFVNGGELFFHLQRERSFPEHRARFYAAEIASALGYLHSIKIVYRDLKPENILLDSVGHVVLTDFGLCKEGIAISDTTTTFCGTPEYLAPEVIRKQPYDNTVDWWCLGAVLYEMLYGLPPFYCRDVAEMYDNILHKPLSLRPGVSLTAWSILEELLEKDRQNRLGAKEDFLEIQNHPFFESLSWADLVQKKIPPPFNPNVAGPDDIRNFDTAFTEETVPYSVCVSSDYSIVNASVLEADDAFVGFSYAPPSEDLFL
# [7] = target: T3, Serine/threonine-protein kinase Sgk3 (Homo sapiens); conditions: at 1 µM
# [8] = target: 5'-AMP-activated protein kinase catalytic subunit alpha-1 (Homo sapiens) (UniProt Q13131); conditions: at 0.1 µM
# Chain of 5'-AMP-activated protein kinase catalytic subunit alpha-1 (Homo sapiens) (Q13131 whole entry, looked up): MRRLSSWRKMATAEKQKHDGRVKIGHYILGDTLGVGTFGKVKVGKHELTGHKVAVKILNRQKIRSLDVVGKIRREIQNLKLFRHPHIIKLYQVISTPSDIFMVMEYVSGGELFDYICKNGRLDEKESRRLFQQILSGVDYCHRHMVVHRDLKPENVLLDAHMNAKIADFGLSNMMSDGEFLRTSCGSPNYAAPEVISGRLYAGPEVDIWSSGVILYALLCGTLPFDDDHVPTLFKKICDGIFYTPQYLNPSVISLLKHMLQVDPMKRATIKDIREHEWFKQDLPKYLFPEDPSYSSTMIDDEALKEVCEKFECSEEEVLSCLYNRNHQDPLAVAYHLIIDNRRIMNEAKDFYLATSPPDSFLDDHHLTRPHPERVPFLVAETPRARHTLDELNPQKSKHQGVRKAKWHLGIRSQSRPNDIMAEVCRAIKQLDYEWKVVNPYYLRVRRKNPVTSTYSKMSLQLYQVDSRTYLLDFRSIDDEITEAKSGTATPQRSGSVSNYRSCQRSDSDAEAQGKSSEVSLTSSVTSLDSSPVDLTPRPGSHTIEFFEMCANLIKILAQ
# [9] = target: 5'-AMP-activated protein kinase catalytic subunit alpha-1 (Homo sapiens) (UniProt Q13131); conditions: at 1 µM
# [10] = target: 5'-AMP-activated protein kinase catalytic subunit alpha-2 (Homo sapiens) (UniProt P54646); conditions: at 0.1 µM
# Chain of 5'-AMP-activated protein kinase catalytic subunit alpha-2 (Homo sapiens) (P54646 whole entry, looked up): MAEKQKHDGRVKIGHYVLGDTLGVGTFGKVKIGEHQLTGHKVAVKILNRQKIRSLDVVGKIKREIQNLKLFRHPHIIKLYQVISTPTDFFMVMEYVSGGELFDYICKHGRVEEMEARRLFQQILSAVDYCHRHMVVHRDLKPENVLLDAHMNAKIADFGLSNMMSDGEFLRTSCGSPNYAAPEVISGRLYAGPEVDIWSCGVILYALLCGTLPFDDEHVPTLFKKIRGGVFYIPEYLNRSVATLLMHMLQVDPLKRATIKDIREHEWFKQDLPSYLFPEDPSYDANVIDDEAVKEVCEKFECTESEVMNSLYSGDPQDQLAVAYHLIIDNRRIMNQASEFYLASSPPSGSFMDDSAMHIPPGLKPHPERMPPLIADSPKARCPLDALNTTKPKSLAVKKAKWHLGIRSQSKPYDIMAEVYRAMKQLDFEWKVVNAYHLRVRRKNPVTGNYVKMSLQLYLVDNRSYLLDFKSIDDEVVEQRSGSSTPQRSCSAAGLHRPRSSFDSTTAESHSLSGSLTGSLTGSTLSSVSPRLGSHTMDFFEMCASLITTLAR
# [11] = target: 5'-AMP-activated protein kinase catalytic subunit alpha-2 (Homo sapiens) (UniProt P54646); conditions: at 1 µM
# [12] = target: T4, NUAK family SNF1-like kinase 1 (Homo sapiens) (UniProt O60285); conditions: at 0.1 µM
# T4 sequence (whole entry): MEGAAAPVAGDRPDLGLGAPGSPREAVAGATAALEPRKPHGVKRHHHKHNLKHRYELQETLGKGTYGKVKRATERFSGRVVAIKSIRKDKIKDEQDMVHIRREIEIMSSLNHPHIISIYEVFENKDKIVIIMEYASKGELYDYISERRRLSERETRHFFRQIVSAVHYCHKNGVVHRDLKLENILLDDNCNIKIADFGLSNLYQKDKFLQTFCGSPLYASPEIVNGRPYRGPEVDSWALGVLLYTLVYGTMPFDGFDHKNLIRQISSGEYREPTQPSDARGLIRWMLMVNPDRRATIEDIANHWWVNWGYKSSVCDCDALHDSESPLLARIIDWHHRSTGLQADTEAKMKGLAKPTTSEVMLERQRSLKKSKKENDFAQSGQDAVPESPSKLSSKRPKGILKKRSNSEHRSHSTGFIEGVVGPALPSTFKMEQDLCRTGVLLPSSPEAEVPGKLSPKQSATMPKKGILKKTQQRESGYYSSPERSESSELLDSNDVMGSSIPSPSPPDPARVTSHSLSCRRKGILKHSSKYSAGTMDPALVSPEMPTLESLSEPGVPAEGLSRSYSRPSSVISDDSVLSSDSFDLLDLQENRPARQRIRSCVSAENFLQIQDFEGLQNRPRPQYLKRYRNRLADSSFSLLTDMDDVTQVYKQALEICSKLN
# [13] = target: T4, NUAK family SNF1-like kinase 1 (Homo sapiens); conditions: at 1 µM
# [14] = target: T5, Serine/threonine-protein kinase BRSK1 (Homo sapiens) (UniProt Q8TDC3); conditions: at 0.1 µM
# T5 sequence (whole entry): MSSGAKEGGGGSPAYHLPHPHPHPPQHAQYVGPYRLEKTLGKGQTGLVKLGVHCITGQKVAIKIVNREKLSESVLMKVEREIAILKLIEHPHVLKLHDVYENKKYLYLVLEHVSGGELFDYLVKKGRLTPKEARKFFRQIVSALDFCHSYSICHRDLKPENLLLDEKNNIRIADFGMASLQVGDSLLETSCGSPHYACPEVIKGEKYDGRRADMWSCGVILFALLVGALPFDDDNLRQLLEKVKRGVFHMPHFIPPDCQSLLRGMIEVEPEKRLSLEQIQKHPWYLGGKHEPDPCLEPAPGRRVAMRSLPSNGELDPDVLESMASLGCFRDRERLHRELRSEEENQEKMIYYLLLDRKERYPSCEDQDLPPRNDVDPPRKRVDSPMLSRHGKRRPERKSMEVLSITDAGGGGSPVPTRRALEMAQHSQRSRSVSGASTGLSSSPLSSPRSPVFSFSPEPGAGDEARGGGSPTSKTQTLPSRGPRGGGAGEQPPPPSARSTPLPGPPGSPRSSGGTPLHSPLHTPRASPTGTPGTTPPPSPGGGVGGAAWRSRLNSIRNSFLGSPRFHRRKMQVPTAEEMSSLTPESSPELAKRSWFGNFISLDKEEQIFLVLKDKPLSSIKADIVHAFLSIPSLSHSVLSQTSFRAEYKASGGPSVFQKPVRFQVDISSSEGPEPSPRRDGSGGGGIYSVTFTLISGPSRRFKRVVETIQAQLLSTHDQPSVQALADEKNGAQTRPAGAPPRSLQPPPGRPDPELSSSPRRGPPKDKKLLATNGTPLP
# [15] = target: T5, Serine/threonine-protein kinase BRSK1 (Homo sapiens); conditions: at 1 µM
# [16] = target: T6, Serine/threonine-protein kinase BRSK2 (Homo sapiens) (UniProt Q8IWQ3); conditions: at 0.1 µM
# T6 sequence (whole entry): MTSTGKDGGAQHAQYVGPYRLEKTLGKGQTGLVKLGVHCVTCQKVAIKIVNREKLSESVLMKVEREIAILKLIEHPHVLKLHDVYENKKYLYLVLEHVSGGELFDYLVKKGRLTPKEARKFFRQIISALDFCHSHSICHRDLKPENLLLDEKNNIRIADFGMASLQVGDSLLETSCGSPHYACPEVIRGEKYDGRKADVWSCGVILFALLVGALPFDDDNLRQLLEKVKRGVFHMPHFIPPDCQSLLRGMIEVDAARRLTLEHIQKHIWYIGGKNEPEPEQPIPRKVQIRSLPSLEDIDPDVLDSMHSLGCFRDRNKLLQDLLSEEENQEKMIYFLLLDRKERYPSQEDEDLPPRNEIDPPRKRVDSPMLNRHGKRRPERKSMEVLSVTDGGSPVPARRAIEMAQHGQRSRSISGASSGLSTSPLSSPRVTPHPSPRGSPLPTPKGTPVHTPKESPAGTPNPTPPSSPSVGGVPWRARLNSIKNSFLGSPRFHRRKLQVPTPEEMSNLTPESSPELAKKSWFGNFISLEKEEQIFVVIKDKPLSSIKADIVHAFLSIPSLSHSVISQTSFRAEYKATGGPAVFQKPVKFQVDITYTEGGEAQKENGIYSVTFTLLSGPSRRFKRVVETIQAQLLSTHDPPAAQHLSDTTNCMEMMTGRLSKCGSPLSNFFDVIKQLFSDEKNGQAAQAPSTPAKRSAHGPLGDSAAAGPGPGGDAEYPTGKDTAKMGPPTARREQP
# [17] = target: T6, Serine/threonine-protein kinase BRSK2 (Homo sapiens); conditions: at 1 µM
# [18] = target: Calcium/calmodulin-dependent protein kinase type 1D (Homo sapiens) (UniProt Q8IU85); conditions: at 0.1 µM
# Chain of Calcium/calmodulin-dependent protein kinase type 1D (Homo sapiens) (Q8IU85 whole entry, looked up): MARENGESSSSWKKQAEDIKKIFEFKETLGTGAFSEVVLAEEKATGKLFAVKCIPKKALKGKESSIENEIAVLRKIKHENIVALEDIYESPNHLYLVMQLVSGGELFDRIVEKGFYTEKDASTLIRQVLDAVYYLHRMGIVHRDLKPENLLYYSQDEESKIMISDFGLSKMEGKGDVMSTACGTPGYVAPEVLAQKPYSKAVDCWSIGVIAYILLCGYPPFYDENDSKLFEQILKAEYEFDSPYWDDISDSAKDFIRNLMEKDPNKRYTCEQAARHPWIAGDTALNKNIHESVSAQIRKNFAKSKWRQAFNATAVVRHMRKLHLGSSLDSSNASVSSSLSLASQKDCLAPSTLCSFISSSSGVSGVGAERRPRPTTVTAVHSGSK
# [19] = target: Calcium/calmodulin-dependent protein kinase type 1D (Homo sapiens) (UniProt Q8IU85); conditions: at 1 µM
# [20] = target: Calcium/calmodulin-dependent protein kinase type II subunit alpha (Homo sapiens) (UniProt Q9UQM7); conditions: at 0.1 µM;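 further: reported values are averages (mean inhibition of CAMK2A)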
# Chain of Calcium/calmodulin-dependent protein kinase type II subunit alpha (Homo sapiens) (Q9UQM7 whole entry): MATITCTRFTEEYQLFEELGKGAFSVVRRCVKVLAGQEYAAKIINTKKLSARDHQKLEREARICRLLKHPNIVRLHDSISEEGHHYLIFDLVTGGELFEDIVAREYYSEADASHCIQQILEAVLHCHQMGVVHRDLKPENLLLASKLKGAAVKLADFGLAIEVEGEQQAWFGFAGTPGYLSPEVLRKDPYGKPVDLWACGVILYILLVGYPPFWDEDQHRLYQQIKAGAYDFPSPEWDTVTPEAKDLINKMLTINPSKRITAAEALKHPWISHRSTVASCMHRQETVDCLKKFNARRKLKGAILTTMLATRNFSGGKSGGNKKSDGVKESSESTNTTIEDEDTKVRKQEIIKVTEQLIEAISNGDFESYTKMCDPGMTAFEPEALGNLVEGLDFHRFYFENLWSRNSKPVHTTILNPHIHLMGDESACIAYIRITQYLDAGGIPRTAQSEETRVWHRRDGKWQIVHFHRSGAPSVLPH
# Chain of Ribosomal protein S6 kinase alpha-6 (Homo sapiens) (Q9UK32 whole entry): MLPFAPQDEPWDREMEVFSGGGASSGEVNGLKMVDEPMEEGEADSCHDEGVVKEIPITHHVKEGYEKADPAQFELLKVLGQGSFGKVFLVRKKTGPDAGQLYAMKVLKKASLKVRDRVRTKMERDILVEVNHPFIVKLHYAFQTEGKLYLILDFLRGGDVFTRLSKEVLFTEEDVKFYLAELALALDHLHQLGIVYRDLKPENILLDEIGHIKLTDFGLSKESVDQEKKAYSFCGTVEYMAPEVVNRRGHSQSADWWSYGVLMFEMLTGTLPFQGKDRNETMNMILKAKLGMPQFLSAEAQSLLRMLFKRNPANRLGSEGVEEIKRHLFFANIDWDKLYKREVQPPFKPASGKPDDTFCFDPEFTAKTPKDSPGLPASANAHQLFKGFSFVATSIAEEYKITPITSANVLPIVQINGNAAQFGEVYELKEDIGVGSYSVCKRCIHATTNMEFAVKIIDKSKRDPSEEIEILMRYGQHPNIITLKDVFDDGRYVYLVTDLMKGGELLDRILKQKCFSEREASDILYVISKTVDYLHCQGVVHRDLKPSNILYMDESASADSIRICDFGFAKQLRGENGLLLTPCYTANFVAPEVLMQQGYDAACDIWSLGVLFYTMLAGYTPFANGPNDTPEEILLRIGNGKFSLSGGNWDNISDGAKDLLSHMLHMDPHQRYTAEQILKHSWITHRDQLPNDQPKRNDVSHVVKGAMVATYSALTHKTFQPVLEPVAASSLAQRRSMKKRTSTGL
SMILES,inhibition [1] [%],inhibition [2] [%],inhibition [3] [%],inhibition [4] [%],inhibition [5] [%],inhibition [6] [%],inhibition [7] [%],inhibition [8] [%],inhibition [9] [%],inhibition [10] [%],inhibition [11] [%],inhibition [12] [%],inhibition [13] [%],inhibition [14] [%],inhibition [15] [%],inhibition [16] [%],inhibition [17] [%],inhibition [18] [%],inhibition [19] [%],inhibition [20] [%]
COc1cc2ncn(-c3cc(OCc4ccccc4C(F)(F)F)c(C(C)=O)s3)c2cc1OC,1.71,2.88,2.59,3.09,3.04,3.08,2.17,1.8,2.83,-0.02,2.21,-0.05,3.5,2.73,4.41,3.99,4.95,-0.05,-0.22,4.56
C[C@@H](Oc1cc(-n2cnc3ccc(OC4CCN(C)CC4)cc32)sc1C(N)=O)c1ccccc1Cl,40.4,1.16,1.49,2.92,1.45,3.29,2.26,5.35,21.6,5.98,9.02,22,66.8,27.6,58,37.9,70.8,-0.95,3.84,2.57
O=C(Nc1n[nH]c2cc(-c3ccccc3)ccc12)C1CC1,3.11,2.86,5.38,1.79,1.73,4.57,3.95,3.49,4.22,4.21,7.53,4.99,2.6,4.46,21,3.64,19.7,0.34,-0.38,3.14
Fc1ccc(-c2c(-c3ccncc3)nc3n2CCS3)cc1,2.25,3.2,4.05,1.42,3.7,1.96,5.06,3.33,6.81,3.93,4.29,-0.3,1.86,-0.79,0.97,0.47,3.65,2.44,-0.09,0.37
COc1ccc2ncn(-c3cc(O[C@H](C)c4ccccc4Cl)c(C(N)=O)s3)c2c1,3.6,2.42,2.1,0.49,2.09,3.92,5.77,2.16,2.45,2.54,1.17,0.64,15.7,2.58,17.8,6.22,28.1,-1.85,-1.6,1.3
COc1cc(N2CCN(C(C)C)CC2)ccc1Nc1nc(Nc2ccc(F)cc2C(=O)NC[C@@H](O)CO)c2cc[nH]c2n1,8.27,4.42,7.18,2.67,4.33,2.59,6.24,4.23,5.78,2.37,3.64,4.38,17.2,-0.14,1.34,2.44,2.82,0.93,11,4.06
COc1ccc2cc(-c3c(-c4ccncc4)nc(-c4ccc(S(C)(=O)=O)cc4C)n3C)ccc2c1,2.04,3.01,4.51,5.05,4.24,2.89,4.29,3.65,2.77,4.21,3.5,-2.12,4.31,1.72,1.23,1.12,3.04,1.08,1.85,2.82

# From ChEMBL document CHEMBL1961873, “Compounds: GSK PKIS; Assays: Nanosyn kinase panel” (2012)
